{"source": "paper PMC5540273", "about": "(PLoS ONE, 2017);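 also: KINOMEscan kinase panel screen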"}
{"test_system": "DYRK1A", "conditions": "concentration: 1 μM,replicates: in singlicate; n = 1", "units": {"%Inh": "%"}}
{"smiles": "CCn1c(-c2nonc2N)nc2cncc(Br)c21", "note": "[SB-738004]", "%Inh": 98}
{"smiles": "O=C1NCCc2[nH]c(-c3ccncc3)cc21", "%Inh": 99.7}
{"smiles": "FC(F)(F)c1cc(Br)cc(Nc2nccc(-c3cnn4ncccc34)n2)c1", "note": "[GW810578]", "%Inh": 99.6}
{"smiles": "COc1cccc(OC)c1C(=O)Nc1cccc(-c2nn3ccccc3c2-c2ccnc(Nc3cccc(F)c3)n2)c1", "note": "[GSK361065]", "%Inh": 0}
{"smiles": "C[C@@H](Oc1cc(-n2cnc3cc(-c4ccncc4)ccc32)sc1C(N)=O)c1ccccc1Cl", "note": "[GSK479719]", "%Inh": 57}
{"smiles": "NC(=O)c1ccc(-c2cc3ncnc(SCC(=O)O)c3s2)cc1", "%Inh": 94.8}
{"smiles": "CC(C)S(=O)(=O)N1CCN(Cc2ccc3c(c2)nc(NC(=O)c2ccsc2)n3C[C@H](O)c2ccccc2)CC1", "note": "[GW635815]", "%Inh": 48}
{"smiles": "COc1cc2nccc(Nc3ccc(Oc4ccccc4)cc3)c2cc1OC.Cl", "note": "[GI261656]", "%Inh": 0}
{"smiles": "CS(=O)c1ccc(-c2coc3ccc(-c4n[nH]c(=O)o4)cc23)cc1", "note": "(stereo not shown)", "%Inh": 66}
{"smiles": "OCCn1cc(-c2cnc3nnn(Cc4ccc5ncccc5c4)c3n2)cn1", "%Inh": 0}
{"smiles": "COC(=O)c1cccc(NC(=O)NC2CCN(c3ccnc(Nc4cc(OC)c(OC)c(OC)c4)n3)C2)c1", "note": "(stereo not shown) [GSK1379767]", "%Inh": 0}
{"smiles": "O=c1[nH]cc(-c2ccc(O)cc2)c2sc(-c3ccncc3)cc12", "note": "[GSK1033723]", "%Inh": 90}
{"smiles": "COc1cc2ncn(-c3cc(OCC4CCCCC4)c(C(N)=O)s3)c2cc1OC", "note": "[GSK204559]", "%Inh": 21}
{"smiles": "Cc1cccc(-c2nc(Nc3ccncc3)c3sccc3n2)n1", "note": "[GW869641]", "%Inh": 20}
{"smiles": "O=C(Nc1ccc(Oc2ccc3nc(NC(=O)C4CC4)cn3n2)c(F)c1)c1cccn(-c2ccccc2)c1=O", "%Inh": 0}
{"smiles": "COC(=O)Nc1nc2cc(Oc3ccc(NC(=O)Nc4cc(C(F)(F)F)ccc4Cl)cc3)ccc2[nH]1.Cl", "note": "[GW697465]", "%Inh": 0}
{"smiles": "Cc1ccc(C(=O)Nc2ccc(Oc3ccc4nc(NC(=O)C5CC5)cn4c3)c(F)c2)c(=O)n1-c1ccccc1", "%Inh": 0}
{"smiles": "NC(=O)Nc1sc(-c2ccc(F)cc2)cc1C(N)=O", "note": "[GW789449]", "%Inh": 23}
{"smiles": "C[C@@H]1CNc2c(sc3ccc4nc(-c5ccncc5)ccc4c23)C(=O)N1", "%Inh": 99.7}
{"smiles": "CCN1CCN(CCCC(=O)Nc2n[nH]c3nc(-c4ccc(O)cc4)c(Br)cc23)CC1", "note": "[SB-731579]", "%Inh": 38}
{"smiles": "C[C@@H]1CNc2c(sc3ccc4nc(-c5ccc(O)cc5)ccc4c23)C(=O)N1", "%Inh": 98.9}
{"smiles": "Nc1nccc(-c2ccc3c(N)n[nH]c3c2)n1", "note": "[GSK1034945]", "%Inh": 99.6}
{"smiles": "c1ccc(Oc2ccc(Nc3ccnc4ccc(-c5ccccn5)cc34)cc2)cc1", "note": "[GW407034]", "%Inh": 24}
{"smiles": "CC(C(=O)NC1CCN(c2ccnc(Nc3ccc(F)cc3)n2)C1)c1ccc(Cl)cc1", "note": "(stereo not shown) [GSK1379713]", "%Inh": 10}
{"smiles": "CCn1c(-c2nonc2N)nc2cncc(CNC3CCNCC3)c21.Cl", "note": "[SB-747651]", "%Inh": 56}
{"smiles": "CN1CCN(CCCNc2nccc(-c3c(-c4ccc(F)cc4)nn4cc(C(N)=O)ccc34)n2)CC1", "note": "[GW622475]", "%Inh": 20}
{"smiles": "COc1cccc(CNC(=O)NC2CCN(c3ccnc(Nc4cc(OC)c(OC)c(OC)c4)n3)C2)c1", "note": "(stereo not shown) [GSK1379765]", "%Inh": 19}
{"smiles": "Cn1ccc2ncnc(Oc3ccc(NC(=O)Nc4cccc(C(F)(F)F)c4)c(F)c3)c21", "%Inh": 0}
{"smiles": "CC(=O)c1c(-c2ccncc2)[nH]c(-c2ccncc2)c1C", "note": "[GW493036]", "%Inh": 99.9}
{"smiles": "CCOC(=O)N1CCC(n2cnc(-c3ccc(F)cc3)c2-c2ccnc(N)n2)CC1", "note": "[SB-219952]", "%Inh": 2}
{"smiles": "C[C@@H](Oc1cc(-n2cnc3ccc(-c4ccncc4)cc32)sc1C(N)=O)c1ccccc1Cl", "note": "[GSK483724]", "%Inh": 82}
{"smiles": "CN(c1ccc2c(c1)nc(NCc1ccc(F)cc1)n2C)c1ccnc(Nc2ccc(CS(C)(=O)=O)cc2)n1.Cl", "note": "[GW813244]", "%Inh": 0}
{"smiles": "COc1cccc(C2=C(Nc3cccc(Cl)c3)C(=O)NC2=O)c1", "note": "[SB-341556]", "%Inh": 55}
{"smiles": "O=C(Nc1cccc(Oc2ccc3nccn3n2)c1)Nc1cccc(C(F)(F)F)c1", "%Inh": 0}
{"smiles": "O=C(NOCC1CC1)c1cc(Br)c(F)c(F)c1Nc1ccc(I)cc1Cl", "%Inh": 0}
{"smiles": "CN1CCN(CCNc2nc3cc(Oc4ccc(NC(=O)Nc5cc(C(F)(F)F)ccc5F)cc4)ccc3[nH]2)CC1.Cl.Cl", "note": "[GW768504]", "%Inh": 0}
{"smiles": "N#Cc1cccc(C(=O)NC2CCN(c3ccnc(Nc4ccc(F)cc4)n3)C2)c1", "note": "(stereo not shown) [GSK1379708]", "%Inh": 21}
